Data on 31 molecules can be found in article PMC6792352, “Limited Chemical Structural Diversity Found to Modulate Thyroid Hormone Receptor in the Tox21 Chemical Library” (Environmental Health Perspectives, 2019).

Molecules are shown by their SMILES. Structures can show the parent of a compound that is named as a salt.

A word on the AC50: it is the midpoint of the concentration-response curve, whichever way the signal moves.

The experiment deals with thyroid hormone receptor (endogenous TRα and TRβ). Also on record: species or system GH3-TRE-Luc (rat pituitary); GH3-TRE-Luc luciferase reporter, antagonist mode against 1 nM T3, loss of signal, qHTS. Particulars: read-out: Average AC50 (uM) GH3-TRE-Antag, antagonist mode, 1 nM T3, no GH3 cytotoxicity hit.
As for `C[C@](N)(Cc1ccc(O)c(O)c1)C(=O)O` [Methyldopa sesquihydrate], the AC50 was above 50 µM.

As for `CCCC[C@H](CC)COC(=O)/C=C/c1ccc(OC)cc1` [Octinoxate], the AC50 was above 50 µM.

As for `CCC(Cc1c(I)cc(I)c(N)c1I)C(=O)O` (stereo not shown) [Iopanoic acid], the AC50 is above 20 µM.

As to `CCCCCCCCCCCCNC(=N)N` [Dodine], the AC50 came out at 2.89 µM.

Regarding `CN[C@H]1C[C@@H](N)[C@H](O)[C@@H](O[C@@H]2O[C@H](CO)[C@H](O)[C@@H]3OC4(O[C@H]23)O[C@H]([C@@H](N)CO)[C@H](O)[C@H](O)[C@H]4O)[C@@H]1O` (stereo partly shown) [Hygromycin B], the AC50 was 12.9 µM.

With `CCCCCCCCCCCCCCCC(=O)O[C@@H]1CC(C)=C(/C=C/C(C)=C/C=C/C(C)=C/C=C/C=C(C)/C=C/C=C(C)/C=C/C2=C(C)C[C@@H](OC(=O)CCCCCCCCCCCCCCC)CC2(C)C)C(C)(C)C1` [Physalien], the AC50 is 39.2 µM.

Regarding `C=CC(C)(CCC=C(C)C)OC(=O)/C=C/c1ccccc1` (stereo not shown) [Linalyl cinnamate], the AC50 amounted to 73.9 µM.

With `CC(C(=O)O)c1ccc(N2Cc3ccccc3C2=O)cc1` (stereo not shown) [Indoprofen], the AC50 is 7.85 µM.

For `CCCCC(CC)COC(=O)/C=C/c1ccc(OC)cc1` (stereo not drawn) [2-Ethylhexyl trans-4-methoxycinnamate], the AC50 is above 90 µM.

Turning to `CC1=C(C)S(=O)(=O)CCS1(=O)=O` [Dimethipin], the AC50 worked out at 86.8 µM.

`C[C@]12CC[C@@H]3c4ccc(O)cc4CC[C@H]3[C@@H]1CC[C@@H]2O` [17beta-Estradiol]: the AC50 worked out at 31.7 µM.

As for `Cc1ccc2oc(CN(Cc3ccccc3)C(=O)Nc3c(F)cc(F)cc3F)c(-c3ccc(Cl)cc3)c2c1` [FR145237], the concentration at half-maximal activity (AC50) came to 4.47 µM.

For the molecule `C#C[C@]1(O)CC[C@H]2[C@@H]3CCC4=CC(=O)CC[C@@H]4[C@H]3C(=C)C[C@@]21CC` [Etonogestrel], the AC50 stood at 19.5 µM.

For `C[C@H](CN1CCCC1)C(=O)c1ccc(C(F)(F)F)cc1` [Lanperisone hydrochloride], the AC50 turned out to be 31.4 µM.

Regarding `CC(C)[C@@H](C)/C=C/[C@@H](C)[C@H]1CC[C@H]2/C(=C/C=C3\C[C@@H](O)CC[C@@H]3C)CCC[C@]12C` [Dihydrotachysterol], the AC50 was 26.8 µM.

As for `Cc1oc(=O)oc1CN1CCN(c2cc3c(cc2F)c(=O)c(C(=O)O)c2n3C(C)S2)CC1` (stereo not shown) [Prulifloxacin], the AC50 was above 50 µM.

On to `CC(C)(C)c1ccc(OC(=O)c2ccccc2O)cc1` [4-tert-Butylphenyl salicylate], for which the AC50 was above 90 µM.

As to `Clc1cccc(C(c2ccc3[nH]cnc3c2)n2ccnc2)c1` (stereo not shown) [Liarozole hydrochloride], the AC50 turned out to be 38.6 µM.

`CC1(C)[C@H](C(=O)O[C@H](C#N)c2cccc(Oc3ccccc3)c2)[C@@H]1C=C(Cl)Cl` [alpha-Cypermethrin]: the AC50 was above 90 µM.

Take `CC1=CC[C@H](C(C)C)C=C1` [(R)-alpha-Phellandrene]: the AC50 amounted to 54.5 µM.

For `CCO[Si](CC(C)C)(OCC)OCC` [Triethoxy(2-methylpropyl)silane], the AC50 was found to be 66.1 µM.

For the molecule `C[C@@H]1C[C@H]2[C@@H]3C[C@H](F)C4=CC(=O)C=C[C@]4(C)[C@@]3(F)[C@@H](O)C[C@]2(C)[C@@]1(O)C(=O)COC(=O)C(C)(C)C` [Flumethasone pivalate], the AC50 was determined as 26.2 µM.

Regarding `O=C(O)Cn1c(C(=O)Nc2nc(-c3ccccc3Cl)cs2)cc2ccccc21` [Lintitript], the AC50 is above 50 µM.

Consider `Cc1c(COC(=O)[C@@H]2[C@H](/C=C(\Cl)C(F)(F)F)C2(C)C)cccc1-c1ccccc1` (racemic) [Bifenthrin], for which the AC50 was 17.5 µM.

Take `CC(C)NCC(O)COc1ccc(CCOCC2CC2)cc1` (stereo not shown) [Betaxolol]: the AC50 is 39.4 µM.

As to `OCc1c[nH]c2ccccc12` [Indole-3-carbinol], the AC50 is 58.4 µM.

Regarding `COC(=O)N[C@H](C(=O)N[C@@H](Cc1ccccc1)[C@@H](O)CN(Cc1ccc(-c2ccccn2)cc1)NC(=O)[C@@H](NC(=O)OC)C(C)(C)C)C(C)(C)C` [Atazanavir], the AC50 was determined as 19.5 µM.

Turning to `O=C(CCCCCCCCC#CI)Oc1ccccc1` [Phenyl 11-iodo-10-undecynoate], the half-maximal activity concentration (AC50) came to 21.5 µM.

As to `CC[C@H](C)COC(=O)/C=C/c1ccc(N=Cc2ccc(OC)cc2)cc1` [(+)-2-Methylbutyl-4-methoxybenzyladine-4'-aminocyannate], the AC50 is 62 µM.

In the case of `CCCCOC(=O)/C=C\C(=O)OCCCC` [Dibutyl maleate], the AC50 stood at 37.6 µM.

`CNc1cc(OC)c(C(=O)N[C@@H]2CCN(Cc3ccccc3)[C@@H]2C)cc1Cl` (racemic) [Nemonapride]: the AC50 turned out to be 36.4 µM.
